Reference: PubChem BioAssay (EPA / NIEHS)
Where “and” joins values, the source holds several entries; their conditions need not be identical. Identical values can stand only once. Results filed as inconclusive are left out. Calls of active or inactive are those of the source. How the source made its calls, unless noted: active means hit-call score of the fitted dose curve at least 0.9, where 1 is the maximum; inconclusive means response in the unintended direction; inactive means score below 0.9.

What was measured:
[1] = target: Estrogen receptor (Homo sapiens) (UniProt P03372); test: OT_ERa_GFPERaERE_0120: Odyssey Thera (OT) 2-hour HeLa Transcription Induction Assay for Estrogen Receptor (AID 2283382)
Chain of Estrogen receptor (Homo sapiens) (P03372 whole entry, looked up): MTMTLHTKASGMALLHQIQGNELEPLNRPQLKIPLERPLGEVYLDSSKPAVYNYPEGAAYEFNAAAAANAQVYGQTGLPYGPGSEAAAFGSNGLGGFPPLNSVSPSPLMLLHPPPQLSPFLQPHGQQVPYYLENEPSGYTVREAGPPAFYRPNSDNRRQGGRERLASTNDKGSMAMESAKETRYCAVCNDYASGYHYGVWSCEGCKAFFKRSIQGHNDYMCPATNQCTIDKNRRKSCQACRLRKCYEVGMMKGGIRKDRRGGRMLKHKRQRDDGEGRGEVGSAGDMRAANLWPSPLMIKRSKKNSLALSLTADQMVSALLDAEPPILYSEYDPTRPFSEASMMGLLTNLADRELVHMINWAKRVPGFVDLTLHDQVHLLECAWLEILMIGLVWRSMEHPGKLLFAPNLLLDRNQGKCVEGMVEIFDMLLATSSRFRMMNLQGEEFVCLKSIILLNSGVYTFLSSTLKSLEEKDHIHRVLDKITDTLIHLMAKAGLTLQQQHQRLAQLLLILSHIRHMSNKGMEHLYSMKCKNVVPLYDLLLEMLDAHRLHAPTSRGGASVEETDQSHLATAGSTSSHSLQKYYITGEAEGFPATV
How it was run: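 HeLa cells were dosed for 2 h, then GFP reporter induction was quantified by fluorescence microscopy with high-content image analysis. Gain of signal fitted against DMSO baseline.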

[2] = target: Retinoic acid receptor RXR-alpha (Homo sapiens) (UniProt P19793); test: OT_NURR1_NURR1RXRa_1440: Odyssey Thera (OT) 24-hour HEK293T Protein Complementation Assay for Nurr1/retinoid X receptor (RXR) (AID 2283386)
Chain of Retinoic acid receptor RXR-alpha (Homo sapiens) (P19793 whole entry, looked up, the tested form may be a part): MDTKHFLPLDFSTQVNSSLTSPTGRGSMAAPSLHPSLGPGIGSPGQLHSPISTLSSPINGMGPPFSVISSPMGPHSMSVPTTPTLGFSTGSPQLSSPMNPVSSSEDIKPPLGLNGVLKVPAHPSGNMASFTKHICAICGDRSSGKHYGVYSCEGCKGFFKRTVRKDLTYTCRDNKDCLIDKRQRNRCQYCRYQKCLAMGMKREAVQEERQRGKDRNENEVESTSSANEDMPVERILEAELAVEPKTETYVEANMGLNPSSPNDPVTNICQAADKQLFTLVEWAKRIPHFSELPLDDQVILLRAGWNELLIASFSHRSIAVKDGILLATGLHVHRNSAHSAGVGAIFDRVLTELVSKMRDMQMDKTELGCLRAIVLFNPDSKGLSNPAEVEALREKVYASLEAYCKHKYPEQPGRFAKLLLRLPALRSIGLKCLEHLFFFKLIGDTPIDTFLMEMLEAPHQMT
How it was run: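 HEK293T protein-fragment complementation of Nurr1 and RXRα fused to reporter fragments; compounds 24 h. Fluorescence gain from reconstituted reporter fitted versus DMSO.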

[3] = target: Peroxisome proliferator-activated receptor gamma (Homo sapiens) (UniProt P37231); test: OT_PPARg_PPARgSRC1_1440: Odyssey Thera (OT) 24-hour Protein-Complementation Assay for Peroxisome Proliferator-activated Receptor Gamma/ SRC-1 Co-activator (AID 2283388);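 further: nuclear to cytoplasmic ratio of reconstituted Venus YFP fluorescence in fixed imaged cells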
Chain of Peroxisome proliferator-activated receptor gamma (Homo sapiens) (P37231 whole entry, looked up, the tested form may be a part): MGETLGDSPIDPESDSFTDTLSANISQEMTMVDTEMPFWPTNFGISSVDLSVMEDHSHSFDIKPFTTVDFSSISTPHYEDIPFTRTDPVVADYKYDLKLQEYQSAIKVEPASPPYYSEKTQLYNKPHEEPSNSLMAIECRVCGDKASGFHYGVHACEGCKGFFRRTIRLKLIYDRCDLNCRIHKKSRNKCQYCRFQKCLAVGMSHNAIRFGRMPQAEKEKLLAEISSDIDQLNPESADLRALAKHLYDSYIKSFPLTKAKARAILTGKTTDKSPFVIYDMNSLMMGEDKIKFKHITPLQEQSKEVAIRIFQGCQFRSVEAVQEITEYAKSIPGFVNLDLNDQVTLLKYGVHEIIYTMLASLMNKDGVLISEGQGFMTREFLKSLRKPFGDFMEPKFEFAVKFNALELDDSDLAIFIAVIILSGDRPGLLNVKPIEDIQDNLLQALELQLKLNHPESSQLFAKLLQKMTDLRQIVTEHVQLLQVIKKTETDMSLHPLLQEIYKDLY
How it was run: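 Readout is the 488 nm N/C fluorescence ratio from fixed, Draq5-stained HEK293T cells after 24 h compound exposure. Cells carried transiently transfected PPARg and SRC-1 fused to Venus fragments, transfected 48 h before treatment.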

[4] = CEETOX_H295R_11DCORT: CeeTox H295R High-throughput Steroidogenesis Assay for 11-Deoxycortisol (11DCORT) (AID 2283432; active means hit-call score of the fitted dose curve at least 0.9, where 1 is the maximum; inactive means score below 0.9;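 on AC50: 11-deoxycortisol secreted into the medium measured by LC-MS/MS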); settings: actives raise or lower the signal
How it was run: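 H295R cells; 10 uM forskolin prestim 48 h; compound in 0.1% DMSO 48 h; media extracted with MTBE; 11-deoxycortisol by LC-MS/MS, 7-point standard curve; gain/loss vs DMSO baseline; viability by MTT in same wells.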

[5] = CEETOX_H295R_OHPREG: CeeTox H295R High-throughput Steroidogenesis Assay for OH-Pregnenolone (OHPREG) (AID 2283434; active means hit-call score of the fitted dose curve at least 0.9, where 1 is the maximum; inactive means score below 0.9); settings: actives raise or lower the signal
How it was run: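 H295R cells pre-stimulated 48 h with 10 uM forskolin, then exposed 48 h to chemical in 0.1% DMSO. 17alpha-hydroxypregnenolone in medium quantified by MTBE extraction and HPLC-MS/MS; bidirectional fit versus DMSO, viability checked by MTT.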

[6] = CEETOX_H295R_OHPROG: CeeTox H295R High-throughput Steroidogenesis Assay for OH-Progesterone (OHPROG) (AID 2283435; active means hit-call score of the fitted dose curve at least 0.9, where 1 is the maximum; inactive means score below 0.9); settings: actives raise or lower the signal
How it was run: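 H295R adrenal cells prestimulated 48 h with 10 uM forskolin, then exposed 48 h to chemical (0.1% DMSO final). 17alpha-hydroxyprogesterone in medium quantified by HPLC-MS/MS; bidirectional fit versus DMSO, with MTT viability measured in the same wells.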

[7] = CEETOX_H295R_CORTIC: CeeTox H295R High-throughput Steroidogenesis Assay for Corticosterone (CORTIC) (AID 2283437; active means hit-call score of the fitted dose curve at least 0.9, where 1 is the maximum; inactive means score below 0.9;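 further: corticosterone secreted into medium quantified by mass spectrometry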;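 on AC50: human H295R adrenal cells prestimulated with forskolin before chemical exposure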); settings: actives raise or lower the signal
How it was run: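 H295R adrenal cells prestimulated 48 hours with 10 uM forskolin, then exposed 48 hours to chemical in 0.1% DMSO. Corticosterone in medium measured by HPLC-MS/MS after MTBE extraction; MTT viability in the same wells; bidirectional fit versus DMSO.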

[8] = CEETOX_H295R_CORTISOL: CeeTox H295R High-throughput Steroidogenesis Assay for Cortisol (AID 2283438; active means hit-call score of the fitted dose curve at least 0.9, where 1 is the maximum; inactive means score below 0.9); settings: actives raise or lower the signal
How it was run: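 Forskolin-primed H295R cells (10 uM, 48 h) treated 48 h with test chemical in 0.1% DMSO. Cortisol in medium quantified by MTBE extraction and HPLC-MS/MS; bidirectional fit vs DMSO, MTT viability in same wells.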

[9] = CEETOX_H295R_DOC: CeeTox H295R High-throughput Steroidogenesis Assay for DOC (AID 2283439; active means hit-call score of the fitted dose curve at least 0.9, where 1 is the maximum; inactive means score below 0.9); settings: actives raise or lower the signal
How it was run: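 H295R cells prestimulated 48 h with 10 uM forskolin, then exposed 48 h to test chemical (0.1% DMSO final). Medium 11-deoxycorticosterone measured by HPLC-MS/MS after MTBE extraction; bidirectional fit vs DMSO, viability checked by MTT in same wells.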

[10] = CEETOX_H295R_ESTRADIOL: CeeTox H295R High-throughput Steroidogenesis Assay for Estradiol (AID 2283440; active means hit-call score of the fitted dose curve at least 0.9, where 1 is the maximum; inactive means score below 0.9;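 further: estradiol secreted into medium quantified by LC-MS/MS after dansyl derivatisation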); settings: actives raise or lower the signal
How it was run: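 Estradiol in spent medium measured by LC-MS/MS after dansyl chloride derivatisation. Forskolin-primed (10 uM, 48 h) human adrenal H295R cells received test chemical 48 h at 0.1% DMSO; concentrations lowered until MTT viability >/=70%.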

[11] = CEETOX_H295R_ESTRONE: CeeTox H295R High-throughput Steroidogenesis Assay for Estrone (AID 2283441; active means hit-call score of the fitted dose curve at least 0.9, where 1 is the maximum; inactive means score below 0.9;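 further: estrone secreted into medium measured by LC-MS/MS after dansyl derivatization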); settings: actives raise or lower the signal
How it was run: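 H295R cells prestimulated 48 h with 10 uM forskolin, then exposed 48 h to chemicals in 0.1% DMSO final; estrone in medium extracted with MTBE, dansyl-derivatized, quantified by HPLC-MS/MS; bidirectional fitting versus DMSO, viability by MTT.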

[12] = CEETOX_H295R_PROG: CeeTox H295R High-throughput Steroidogenesis Assay for Progesterone (PROG) (AID 2283442; active means hit-call score of the fitted dose curve at least 0.9, where 1 is the maximum; inactive means score below 0.9;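 on AC50: human H295R adrenal cells primed with 10 µM forskolin before dosing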); settings: actives raise or lower the signal
How it was run: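 Progesterone secreted by human H295R cells was measured by LC-MS/MS following 48 h chemical exposure at 0.1% DMSO, preceded by 48 h forskolin (10 uM) stimulation. Same-well MTT viability; cytotoxic concentrations diluted 10- or 100-fold and retested.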

[13] = ATG_XTT_Cytotoxicity: Cytotoxicity Assessment in the Attagene TRANS-FACTORIAL HepG2 Assay (AID 2283584);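 on AC50: cells exposed to compound for 24 h before reading; active means loss of viability signal versus DMSO baseline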
How it was run: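 Viability endpoint from XTT after 24 h chemical exposure of reporter-transfected human HepG2 liver cells; signal loss fitted relative to DMSO negative control.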

[14] = TOX21_p53_BLA_p2_viability: Viability Assessment in the Tox21 HCT-116 p53 Agonism Beta-lactamase Assay, Phase 2 (AID 2283591);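 further: compound exposure lasted 16 h at 37 °C; actives lower the ATP signal meaning cytotoxicity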
How it was run: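 HCT116 p53-bla cells, 4000/well, dosed after 5 h plating (217-fold dilution of DMSO stocks) and incubated 16 h at 37C. Viability taken as cellular ATP by CellTiter-Glo luminescence after 30 min RT; signal loss marks cytotoxicity.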

[15] = target: Bile acid receptor (Homo sapiens) (UniProt Q96RI1); test: OT_FXR_FXRSRC1_0480: Odyssey Thera (OT) 8-hour HEK293T Protein-Complementation Assay for Farnesoid X receptor/SRC-1 Co-activator (AID 2283383)
Chain of Bile acid receptor (Homo sapiens) (Q96RI1 whole entry, looked up, the tested form may be a part): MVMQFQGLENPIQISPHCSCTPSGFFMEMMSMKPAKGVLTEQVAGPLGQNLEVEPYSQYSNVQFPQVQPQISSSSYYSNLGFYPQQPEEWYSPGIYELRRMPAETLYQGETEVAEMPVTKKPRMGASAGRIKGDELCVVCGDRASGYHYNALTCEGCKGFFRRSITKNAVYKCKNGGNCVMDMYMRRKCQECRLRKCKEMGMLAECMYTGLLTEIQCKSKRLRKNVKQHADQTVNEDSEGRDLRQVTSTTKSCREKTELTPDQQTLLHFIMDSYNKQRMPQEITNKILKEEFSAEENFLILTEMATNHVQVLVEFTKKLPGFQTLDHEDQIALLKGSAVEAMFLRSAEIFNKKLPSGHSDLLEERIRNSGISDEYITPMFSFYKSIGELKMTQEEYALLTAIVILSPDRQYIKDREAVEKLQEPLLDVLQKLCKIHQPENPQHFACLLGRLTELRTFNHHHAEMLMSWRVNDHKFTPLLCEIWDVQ
How it was run: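 HEK293T protein-fragment complementation assay: FXR and SRC-1 coactivator are fused to reporter fragments, and their interaction restores a fluorescent reporter. Readout was taken 8 h after dosing, with gain of signal fit relative to DMSO.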

[16] = target: Bile acid receptor (Homo sapiens) (UniProt Q96RI1); test: OT_FXR_FXRSRC1_1440: Odyssey Thera (OT) 24-hour HEK293T Protein-Complementation Assay for Farnesoid X receptor/SRC-1 Co-activator (AID 2283384)
How it was run: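 HEK293T cells, 24 h after chemical dosing. FXR–SRC-1 coactivator interaction read as fluorescence from protein-fragment complementation of a split reporter. Gain of signal fitted against DMSO baseline.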

[17] = target: Retinoic acid receptor RXR-alpha (Homo sapiens) (UniProt P19793); test: OT_NURR1_NURR1RXRa_0480: Odyssey Thera (OT) 8-hour HEK293T Protein Complementation Assay for Nurr1/retinoid X receptor (RXR) (AID 2283385)
How it was run: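 HEK293T cells expressing Nurr1 and RXRα fused to reporter fragments (protein-fragment complementation); fluorescence measured 8 h after dosing. Gain of signal fitted relative to DMSO.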

[18] = target: Peroxisome proliferator-activated receptor gamma (Homo sapiens) (UniProt P37231); test: OT_PPARg_PPARgSRC1_0480: Odyssey Thera (OT) 8-hour Protein-Complementation Assay for Peroxisome Proliferator-activated Receptor Gamma / SRC-1 Co-activator (AID 2283387);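 further: nuclear to cytoplasmic split Venus YFP fluorescence ratio reporting PPARg SRC-1 interaction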
How it was run: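 Read-out: 488 nm N/C fluorescence ratio from complemented Venus YFP fragments, ≥350 cells per image, gain-of-signal fitted against DMSO baseline. Fusions of PPARg/SRC-1 with IFP1/IFP2 expressed transiently in HEK293T; compounds applied 8 h.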

[19] = CEETOX_H295R_ANDR: CeeTox H295R High-throughput Steroidogenesis Assay for Androstenedione (ANDR) (AID 2283436; active means hit-call score of the fitted dose curve at least 0.9, where 1 is the maximum; inactive means score below 0.9); settings: actives raise or lower the signal
How it was run: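 H295R cells, following OECD 456 with minor changes, exposed to chemicals for 48 h. Androstenedione in the medium was quantified by HPLC-MS/MS after MTBE extraction. Fitting was bidirectional versus DMSO; chemicals were diluted until MTT viability was ≥70%.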

[20] = CEETOX_H295R_TESTO: CeeTox H295R High-throughput Steroidogenesis Assay for Testosterone (TESTO) (AID 2283457; active means hit-call score of the fitted dose curve at least 0.9, where 1 is the maximum; inactive means score below 0.9;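 on AC50: cells exposed to chemicals for 48 h before medium collection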); settings: actives raise or lower the signal
How it was run: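 Testosterone secreted into the medium over 48 h by H295R cells (maximum passage 10) was quantified by LC-MS/MS after MTBE extraction. Fitted in both directions against DMSO, with concentrations diluted until MTT viability was ≥70%.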

Measured: AC50

CC(Cc1ccc(O)c(O)c1)C(C)Cc1ccc(O)c(O)c1 (centres undefined)
inactive: [2] | [3] | [5] | [10] | [11] | [13]
active: [1] 1.47 µM | [4] 79.6 µM | [6] 4.19 µM | [7] 12.7 µM | [8] 78.3 µM | [9] 11.7 µM | [12] 13.9 µM | [14] 63.6 µM

C#C[C@]1(O)CC[C@H]2[C@@H]3CCc4cc(OC)ccc4[C@H]3CC[C@@]21C
active: [1] 0.0294 µM | [15] 60.4 µM | [16] 46.8 µM | [2] 78.8 µM | [6] 7.82 µM | [12] 3.58 µM
not listed: [7] | [10] | [11] | [19] | [20]
inactive: all other assays above

COC(=O)C1CCC(C(=O)OC)CC1 (centres undefined)
inactive: [1] | [15] | [16] | [17] | [3] | [13]

CCCCC(CC)COP(=O)(O)OCC(CC)CCCC (centres undefined)
inactive: [1] | [15] | [17]
active: [16] 71.8 µM | [18] 64.4 µM | [3] 67.8 µM | [13] 146 µM

CNC(=S)NC
inactive: [1] | [15] | [16] | [17] | [18] | [3] | [13] | [14]

C1COCCN1
inactive: [1] | [17] | [2] | [13] | [14]

CCCCCCOC(=O)c1ccccc1
inactive: [1] | [15] | [17] | [18] | [3] | [13] | [14]

CCCCCCS
not listed: [1] | [2] | [3] | [14] | [15] | [16] | [17] | [18]
inactive: all other assays above

Nc1ccc([N+](=O)[O-])cc1O
inactive: [13] | [14]

CCN(CC)c1ccc2c(C)cc(=O)oc2c1
inactive: [13] | [14]

CC(C)=CCCC(C)CCOC(=O)C(C)C (centres undefined)
inactive: [13]

CS(C)(=O)=O
inactive: [13]

CCCCCC=O
inactive: [13] | [14]

CCCCCCCOC(=O)c1ccccc1C(=O)OCCCCCCC
inactive: [13]

CO[Si](OC)(c1ccccc1)c1ccccc1
inactive: [13]

COC(OC(C)=O)c1ccccc1 (centres undefined)
inactive: [13]

CC(=O)Nc1ccc(N=Nc2cc(C)ccc2O)cc1
inactive: [5] | [8] | [9] | [10] | [11] | [13]
active: [4] 33.7 µM | [6] 16 µM | [19] 25 µM | [7] 25 µM | [12] 20.9 µM | [20] 31.5 µM

C=CC/C=C/C/C=C/C/C=C/C
inactive: [13]

CCCCNc1ccccc1
inactive: [13] | [14]

CCc1c(Br)c(Br)c(Br)c(Br)c1Br
inactive: [13]

CC(C)c1ccccc1N
inactive: [13]

c1ccc(-c2ccccc2-c2ccccc2)cc1
inactive: [13]

CCc1ccc(C(c2ccc(CC)cc2)C(Cl)Cl)cc1
inactive: [14]

O=C(C=Cc1ccccc1)OCC=Cc1ccccc1
inactive: [13] | [14]

Nc1cc(Cl)c(N)c(Cl)c1
inactive: [13] | [14]

O[Si](c1ccccc1)(c1ccccc1)c1ccccc1
inactive: [13]

CCCCCCCCCCCCCCCC[N+](C)(C)Cc1ccccc1
inactive: [13]
active: [14] 42.5 µM and 23 µM

Nc1ccc(Oc2cccc(Oc3ccc(N)cc3)c2)cc1
active: [6] 2.87 µM | [7] 2.84 µM | [8] 3.6 µM | [12] 3.9 µM
inactive: [4] | [5] | [9] | [10] | [11] | [13]

CCCCOCCOCCOC(=O)CCCCC(=O)OCCOCCOCCCC
inactive: [13]

CC(C)(C)c1ccc(OC2CCCCC2O)cc1 (centres undefined)
inactive: [13]

CC/C=C\CCOC(=O)c1ccccc1
inactive: [13]
